The supplement of paper PMC6555819

What was measured:
Assay in all cases: PBM binding z-score (relative to random genomic background probes); higher = stronger binding; sequences stand for … in GC…GCGATTGACAGCGTAGAATGAAGG
[1] = system: PPARg:RXRa DBDmut IVT, anti-RXR (DBD mutation: RXRa K156A/R161A, NR concentration 270 nM, RXRa partner concentration 90 nM)
Summary of the method: (§1)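 Binding buffer was PBS pH 7.4 with 2% milk, 0.02% Triton X-100, 1 mM DTT, 0.2 mg/mL BSA and 0.4 mg/ml salmon testes DNA. In it, ligand-free nuclear receptor dimers were incubated 1 h on custom Agilent 4×180K protein-binding microarrays carrying double-stranded probes. Antibodies against each partner (one per run) detected binding, and z-scores were calculated against random background probes after regression normalization of scanned fluorescence.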

[2] = system: PPARg:RXRa IVT, anti-PPARg (NR concentration 270 nM, RXRa partner concentration 90 nM)
Summary of the method: as §1

[3] = system: PPARg DBDmut:RXRa IVT, anti-PPARg (DBD mutation: PPARg1 K132A/R137A, NR concentration 270 nM, RXRa partner concentration 90 nM)
Summary of the method: as §1

[4] = system: PPARg DBDmut IVT, anti-PPARg (DBD mutation: PPARg1 K132A/R137A, NR concentration 270 nM)
Summary of the method: as §1

[5] = system: PPARg homodimer (NR concentration 180 nM)
Summary of the method: as §1

[6] = system: PXR:RXRa (NR concentration 270 nM, RXRa partner concentration 90 nM)
Summary of the method: as §1

[7] = system: PXR homodimer (NR concentration 270 nM)
Summary of the method: as §1

[8] = system: RARa:RXR (NR concentration 270 nM, RXRa partner concentration 90 nM)
Summary of the method: as §1

[9] = system: RARa homodimer (NR concentration 270 nM)
Summary of the method: as §1

[10] = system: RARb:RXRa (NR concentration 270 nM, RXRa partner concentration 90 nM)
Summary of the method: as §1

[11] = system: RARb homodimer (NR concentration 270 nM)
Summary of the method: as §1

[12] = system: RARg:RXRa (NR concentration 270 nM, RXRa partner concentration 90 nM)
Summary of the method: as §1

[13] = system: RARg homodimer (NR concentration 270 nM)
Summary of the method: as §1

[14] = system: RXRa DBDmut IVT, anti-RXR (DBD mutation: RXRa K156A/R161A, NR concentration 90 nM)
Summary of the method: as §1

[15] = system: RXRa homodimer (NR concentration 180 nM)
Summary of the method: as §1

[16] = system: THRa:RXRa (NR concentration 90 nM, RXRa partner concentration 90 nM)
Summary of the method: as §1

[17] = system: THRa homodimer (NR concentration 90 nM)
Summary of the method: as §1

[18] = system: VDR homodimer (NR concentration 270 nM)
Summary of the method: as §1

Sequence	PBM binding z-score [1]	PBM binding z-score [2]	PBM binding z-score [3]	PBM binding z-score [4]	PBM binding z-score [5]	PBM binding z-score [6]	PBM binding z-score [7]	PBM binding z-score [8]	PBM binding z-score [9]	PBM binding z-score [10]	PBM binding z-score [11]	PBM binding z-score [12]	PBM binding z-score [13]	PBM binding z-score [14]	PBM binding z-score [15]	PBM binding z-score [16]	PBM binding z-score [17]	PBM binding z-score [18]
CCGAGTAGGTTATGGAGCATTCAGGCAACGGTGA	3.11	2.34	-1.14	-0.703	0.952	-0.208	0.0693	0.144	0.512	0.499	0.461	0.362	0.489	0.355	0.308	0.145	0.277	0.244
ATCTCTAGGTAAAGGTTCAGTGAATCCCGAGGAT	2.8	3.07	1.06	0.461	0.615	0.795	0.0698	0.886	0.514	1.32	1.24	1.03	1.05	0.869	1.01	1.1	0.351	1.99
CCTGCTTGGTCATGGTCAGCTAATCTACAGTATG	0.417	0.0763	-1.17	-0.614	0.0024	-0.154	-0.228	-0.106	-0.318	1.24	0.424	0.464	0.774	0.252	0.162	-0.0915	-0.506	-0.205
TCACATAGGTAAAGGTGAAAGTCGAACGATATGA	2.47	2.45	0.764	0.579	1.1	1.19	0.504	1.75	1.33	2.05	1.65	1.65	1.26	1.26	2.34	1.44	-0.0581	-0.223
TCTAGTTGGTCACCGAGGTCACACACGACGGGTA	2.51	4.29	1.31	2.33	3.73	5.31	2.5	5.61	1.78	3.92	4.5	4.8	4.64	1.4	5.06	4.2	4.2	3.89
CCTGCTAGGTCATGGTCAGCTTATCTACAGTATG	4.34	3.48	0.0412	-0.178	1.32	1.35	-0.301	2.36	0.172	3.81	3.15	3.67	4.7	1.86	3.01	2.97	1.52	0.201
CGAACTTGGTCATCCAGGACAGTGAATACATTGA	1.09	1.08	0.648	0.367	-0.34	0.166	0.269	0.326	-0.093	1.23	0.498	0.874	1.24	0.427	0.551	1.91	1.02	0.3
CCTCGGAGGACAGAAGGTCGGAGCTGTCCGCTTT	-0.473	-0.963	-1.7	-2.08	0.00885	-0.282	-0.764	-0.413	-0.449	1.12	1.03	0.91	0.81	-0.0663	-0.268	0.396	-0.577	-0.651
TTACCAAGGTGAAGGTCGTTGACCCCTCTGTAGA	1.51	3.73	-0.0772	-0.567	2.99	4.73	0.313	5.73	0.145	2.87	3.35	3.33	2.12	0.133	4.95	3.6	1.43	1.51
CGTCCGAGGTCAGCAGGTCAGTGAAAGCGACGTG	3.37	4.16	0.747	0.472	4.76	4.43	0.531	5.55	1.59	5.15	4.89	6.81	7.31	2.99	6.26	4.09	2.53	2.44
CCTACTGGGCCAAGGTCATCGATCAGTCAAAGCA	4	4.6	-0.807	-0.598	1.98	3.71	0.25	4.34	0.517	3.65	3.75	4.18	3.9	0.883	3.79	3.68	2.69	2.38
GATACAGTGTCAAGGCCAGAGTACGCGTATTGAT	0.318	0.795	0.0882	0.292	0.275	-0.0079	0.246	0.272	-0.156	1.46	1.04	0.527	1.03	0.061	0.517	0.471	-0.196	0.431
TAGAGTAGGTTAGGGGCATTCAGAATGGCGTCGA	2.77	3.28	1.38	0.566	1.85	1.08	1.72	0.913	1.66	1.81	1.72	1.16	0.918	0.0146	1.08	1.36	0.85	1.66
TCATATAGGTAAATGCTAGGTTAAAGTCCGATCT	3.88	2.47	1.36	1.02	1.14	0.98	0.768	1.29	1.88	0.735	0.967	0.772	0.598	1.74	0.914	1.35	0.664	0.441
ACAGACAGGTGAGTGAAGCTAACTCAGCTGGACG	0.196	0.291	-0.859	-1.17	-1.1	-0.701	-0.552	-0.839	-0.721	0.276	-0.638	-0.0417	0.288	-0.672	-0.0844	-0.381	-1.16	-1.08
CCTCGGAGGAGAGAAGGTCAGAGCTGTCCGCTTT	-0.223	-0.125	-1.3	-1.71	0.917	1.24	-0.114	1.74	-0.103	2.35	2.71	1.89	1.69	-0.424	1.89	1.59	-0.246	-0.0749
AGTCAAAGTTCACAAGGTAACGTAAGATTCAGCT	0.681	3.67	1.19	0.956	3.05	4.78	2.84	4.51	2.08	4.82	3.97	5.73	6.02	4.32	4.74	3.06	0.961	3.66
GCTGCTAGGTCAGGTTGGTCAGCTTACGGGTACG	2.99	1.96	-0.781	-0.52	0.591	0.193	-0.264	0.655	-0.341	3.31	2.84	2.41	3.46	0.504	0.756	1.8	0.808	0.197
ATATCTAGGTTATCGGGTCATTCAGTTTGCGCAT	7.52	7.5	1.81	3.17	3.91	3.94	8.08	3.87	2.26	2.89	3.52	3.54	2.81	1.81	3.51	3.67	3.5	4.19
ACTATTAGTTGAGACGAGGGCAAGCGATAGGTTG	0.296	0.365	0.712	0.625	0.663	1.05	0.306	0.73	0.56	0.659	1.06	0.352	0.635	0.63	0.484	2.28	0.357	0.593
AGAATGAGGTTAATATCAGGGAAACAGAATACAT	2.82	2.7	1.02	0.794	0.975	1.2	0.575	1.74	1.04	1.55	0.835	1.84	1.48	1.22	2.14	2.36	0.795	0.82
GCTTACGGGTCAAATGTTATAGCATGAATAGAAT	4.4	4.44	1.56	1.2	2.47	3.34	-0.148	4.24	0.995	3.88	2.6	4.88	4.02	2.4	5.86	2.54	-0.146	1.1
CGTCCAAGGTCAGCTGGTCAGTGAAAGCGACGTG	2.4	2.17	0.5	-0.832	2.63	2.67	-0.135	3.24	1.47	4.79	3.87	5.3	6.1	2.64	3.99	3.46	1.76	0.478
CCTCCAAGGTCAAGGTCAGTGAAAGAGACTCGAA	2.84	4.47	0.309	-0.405	3.87	4.83	1.54	5.14	2.11	5.8	5.05	6.52	7.43	3.49	6.09	4.18	3.64	2.98
CGTCCCAGGTCAAGGTCAGTGAAAGAGACTCGAA	2.24	3.62	0.134	-0.571	3.49	4.05	1.33	4.43	2.12	5.02	4.62	5.74	6.29	2.55	5.19	4.18	3.61	2.6
TCTCGGAGGACAAGAAAGGTCAGAGCTCGACATC	1.37	0.954	-0.439	-0.79	2.62	3.55	0.191	4.02	0.689	4	4.61	4.01	4.75	0.958	3.39	3.24	0.472	0.546
GCTGCTAGGACAGGTTGGTCAGCTAACGGGTACG	-0.0688	-0.79	-1.21	-0.812	-0.869	-0.739	-0.561	-0.833	-0.447	0.0113	0.214	-0.345	0.153	-0.341	-0.463	-0.106	-0.393	-0.149
ACTATTAGTTGAGACGAGGGCAACCGGTAGGTTG	0.0734	0.502	0.336	-0.0704	-0.0372	1.47	0.373	0.84	0.204	1.4	1.42	0.949	0.676	0.457	0.675	2.69	0.339	1.07
ATATGTAGGTTAGCTGGTGTCATTCAGACTAGGC	6.77	6.16	2.14	1.6	1.06	1.65	0.392	1.44	0.23	0.987	0.884	0.888	0.979	0.243	0.936	2.52	-0.1	0.617
